Source: PubChem (several laboratories)
Rows were chosen to be rich in hits. Some 7.9% of all compounds tested hit in one or more screens of this group.
M1 ag = agonists of M1 muscarinic receptor; hit rate 3% among 64,000; CHO-M1 cells, Fluo-4 calcium fluorescence, agonist mode; hits give high values; B-score at 10 µM;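 active = fluorescence rise, raw or as B-score row- and column-corrected plate score, outside the 99.7% band of its plate's samples, either direction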
PLAP act = human PLAP activation. P05187. purified PLAP enzyme, luminescent substrate read-out; hits give high values. activation fold at 20 µM. hit rate 1.2% among 96,000. AID 696; in the data active = activation fold above about 2
Target sequence (P05187 whole entry, looked up): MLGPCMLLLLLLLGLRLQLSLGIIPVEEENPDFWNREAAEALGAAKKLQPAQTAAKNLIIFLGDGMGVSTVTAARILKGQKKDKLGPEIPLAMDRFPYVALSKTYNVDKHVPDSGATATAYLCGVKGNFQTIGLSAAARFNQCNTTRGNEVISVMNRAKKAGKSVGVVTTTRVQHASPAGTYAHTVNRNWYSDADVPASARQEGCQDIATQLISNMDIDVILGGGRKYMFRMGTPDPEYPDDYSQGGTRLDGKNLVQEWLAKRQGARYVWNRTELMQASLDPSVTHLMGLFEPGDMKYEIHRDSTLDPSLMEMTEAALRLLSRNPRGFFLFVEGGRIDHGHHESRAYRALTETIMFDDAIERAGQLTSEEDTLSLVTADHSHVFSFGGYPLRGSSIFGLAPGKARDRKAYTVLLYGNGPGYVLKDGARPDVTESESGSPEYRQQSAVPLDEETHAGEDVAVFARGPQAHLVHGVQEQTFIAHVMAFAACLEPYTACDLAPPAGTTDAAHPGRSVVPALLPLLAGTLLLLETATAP
M1 antag = M1 muscarinic receptor (rat) antagonism; P08482; CHO-M1 cells, Fluo-4 calcium, ACh EC80 antagonist mode; hits give low values; B-score at 10 µM; hit rate 3.4% among 64,000;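 active = calcium fluorescence response, raw or row-and-column corrected B-score, differing from the plate sample mean either way at a set confidence level, mostly lower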
Cav32 inh = inhibitors of human Cav3.2 T-type calcium channel | O95180 | Cav3.2-expressing cells, Fluo-4 calcium fluorescence FDSS; hits give low values | B-score at 10 µM | hit rate 4% among 100,000 | AID 449739;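 active = single-dose well whose peak fluorescence ratio is a statistical outlier from its plate by either plate-standardised score or position-corrected B-score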
HER2 expr 66K = lowers expression of human Her2 kinase | SKBR-3 HER2 protein level, AlphaScreen, 18-24 h; hits give low values | hit rate 0.69% among 65,000 | AID 645 | HER2 level % of control, % at 10 µM;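 active = HER2 level under 5% of the carrier-only control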;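 also: 100% = DMSO carrier and 0% = 500 nM PU-H71 HSP90 inhibitor; lower value means stronger loss of Her2 protein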
Active calls of the source: *; nt = no result given.

SMILES	M1 ag	PLAP act	M1 antag	Cav32 inh	HER2 expr 66K
O=C(c1ccccc1)c1ccc(OCC(O)CN2CCN(S(=O)(=O)N3CCCCC3)CC2)cc1 (stereo not given)	nt	1.7	nt	-1.89	nt
O=C(NCc1ccccc1)C12CN(Cc3ccccc3)CC1C(c1cccc([N+](=O)[O-])c1)=NO2 (stereo not given)	nt	1.2	nt	-3.43*	nt
Cc1ccccc1NS(=O)(=O)c1cc(C(=O)Nc2ccccc2-c2ccccc2)ccc1Cl	nt	1.3	nt	-3.39*	nt
CCCCn1c(SCC(=O)Nc2cc(NC(=O)c3ccco3)ccc2C)nc2ccccc2c1=O	0.154	1.2	0.198	-2.44	-15.9*
O=C(Nc1nc2ccccc2n1CCN1CCCCC1)c1ccco1	-0.198	1.4	0.342	-0.525	36.7
CC(=O)N1c2ccccc2C(C)(c2ccccc2)CC1(C)C (stereo not given)	nt	1	nt	-4.99*	nt
Cc1ccc(S(=O)(=O)NC2(C(F)(F)F)C(=O)Nc3c2c(=O)n(C)c(=O)n3C)cc1 (stereo not given)	0.0552	0.8	-0.642	0.511	78.5
CC1CCN(c2nc3ccc(C(=O)N4CCN(Cc5ccc6c(c5)OCO6)CC4)cc3s2)CC1	nt	1.5	nt	nt	nt
O=C(Nc1ccccc1F)c1cc2nc(C(F)F)cc(C(F)F)n2n1	nt	nt	nt	-0.843	nt
Cc1ccc(Cl)cc1N1CCN(C(=O)CN(C2CCCCC2)S(C)(=O)=O)CC1	nt	nt	nt	-4.86*	nt
CCC(=O)N(CCC(c1ccccc1)c1ccco1)Cc1cccs1 (stereo not given)	nt	1.2	nt	-9.38*	nt
CC1CCCCC1NC(=O)CN1C(=O)NC(Cc2ccccc2)(Cc2ccccc2)C1=O (stereo not given)	nt	1.4	nt	nt	nt
Cc1ccc(N2C(=O)N(CC(=O)NCc3ccc(Cl)cc3)C(=O)C2C)cc1 (stereo not given)	nt	1	nt	-5.21*	nt
Cc1ccccc1CSCCNC(=O)CN(c1ccc2c(c1)OCO2)S(C)(=O)=O	-2.66	1	-0.145	-4.25*	111.4
COc1cc(C[C@@H](CO)[C@H](CO)Cc2ccc(O)c(OC)c2)ccc1O	nt	nt	nt	-0.327	nt
Cc1c(Cl)cccc1NC(=O)c1nc(C)n(-c2cc(OC(C)C)c(Cl)cc2Cl)n1	nt	1	nt	-11.6*	nt
CCCCOCP(=O)(CCCC)COCCCC	-0.152	1.1	-0.376	-1.05	100.6
Cc1cc(C)nc(NC2=NCC(=O)N2c2cccc(Cl)c2)n1	-0.277	2.1*	0.575	-0.429	141.6
COc1ccccc1C(CCN(Cc1cccs1)C(C)=O)c1ccco1 (stereo not given)	-0.884	1.7	0.281	-4.96*	82.7
CCCS(=O)(=O)N1CCCC(c2nc(-c3cccc(OC)c3)no2)C1 (stereo not given)	4.65	1.7	1.04	-4.01*	140.8
CC(C)c1[nH]nc2c1C(Cc1ccccc1)C(C#N)=C(N)O2 (stereo not given)	-0.682	1.8	-1.44	-8.63*	84.4
Cc1nc(NCCc2ccccc2)c2oc3ccccc3c2n1	nt	1.8	nt	-1.85	nt
CCOc1ncccc1C(=O)NCc1ccc(OC)cc1	nt	1.1	nt	-0.582	nt
CCn1nnc(NC(=O)c2cc3ccccc3o2)n1	0.213	0.8	3.35*	0.383	97.3
C=CCOC(=O)C(C#N)c1nc2ccccc2nc1N1CCN(c2ccccc2OC)CC1 (stereo not given)	-1.09	1.1	-0.0639	-9.25*	70.8
SMILES	M1 ag	PLAP act	M1 antag	Cav32 inh	HER2 expr 66K
Cc1ccc(-n2c(C)cc(C(=O)OCC(=O)N(CC(C)C)C3CCS(=O)(=O)C3)c2C)cc1 (stereo not given)	0.109	1.2	0.0793	-8.17*	107.3
CCOC(=O)C(C)Sc1nc(-c2ccc(OC)cc2)nc2c1c(=O)n(C)c(=O)n2C (stereo not given)	-0.0834	1	0.0157	nt	87.6
CNc1ncc(C(=O)C(C)(C)C)s1	nt	1	nt	-0.349	nt
Cc1nnc(N2C(=O)C(O)=C(C(=O)c3ccco3)C2c2ccc(C(C)(C)C)cc2)s1 (stereo not given)	nt	nt	nt	-3.67*	nt
CCN(CC)C(=O)c1csc(Nc2ccc(C)cc2)n1	-0.508	1.3	-0.0413	-0.735	-19.6*
O=C(NCC1CCCO1)C12CN(Cc3ccccc3)CC1C(c1cccc([N+](=O)[O-])c1)=NO2 (stereo not given)	nt	1.9	nt	0.421	nt
CCCC[C@@H]1CNC(=O)C(=O)N1CCc1cccc2ccccc12	nt	nt	nt	0.0133	nt
Cn1cccc1Cc1nnc(SCC(=O)Nc2ccc3c(c2)OCCO3)n1CCc1ccccc1	0.924	1.5	0.0214	-10.7*	87.7
O=C1NCC2=C1C(c1ccc(Br)cc1)Nc1ccccc1N2 (stereo not given)	0.00258	0.9	2.78	nt	98.6
Cc1nn(C)c(C)c1Sc1ccc(Br)cc1	0.667	1.2	-0.595	-1.1	-9.0*
COc1ccc(OC)c(NC(=O)C(=O)/C=C(\O)c2cc(OC)ccc2OC)c1	nt	1	nt	-5.2*	nt
